Among the data in PubChem BioAssay (NCI) are growth values, retold here.

The panel holds about 83,000 compounds, 20% with a hit somewhere; the sample as a whole holds those more often.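 Negative percent growth values reflect cell death: -40 means 40% of the cells present at the start died, and -100 means all died.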 Values without a mark were called inactive. Activity calls are given as the source filed them. The calls were made as follows: active = growth percent below 10; inactive = the rest.

Test in all cases: NCI-60 one-dose screen, 48 h (100 = growth as untreated, 0 = no growth, -100 = all killed)
Holding throughout (conditions): 10 µM unless noted

In test [1] the test system is NCI-H23 lung.
Test [2] deals with NCI-H226 lung.
The test system of test [3] is NCI-H322M lung.
Test [4] relates to HOP-62 NSCLC.
Test [5] concerns NCI-H460 lung.
For test [6], the system named is HOP-92 NSCLC.
The test system of test [7] is NCI-H522 lung.
Test [8] relates to A549/ATCC NSCLC.
Test [9] deals with 786-0 renal.
The subject of test [10] is COLO 205 colon.
Test [11] deals with DU-145 prostate.
Test [12] has as its system K-562 leukemia.
Test [13] deals with MALME-3M melanoma.
Test [14] has as its system MDA-MB-231 breast.
For test [15], the system named is RXF 393 renal.
The subject of test [16] is SF-268 CNS.
The test system of test [17] is SF-295 CNS.
Test [18] concerns SF-539 CNS.
Test [19] has as its system UACC-257 melanoma.
Test [20] has as its system M14 melanoma.

Regarding `CCc1ccc(C2=C/C(=C/c3ccccc3)C(=O)N2CCc2ccc(S(N)(=O)=O)cc2)cc1`, the growth was 101% in [1]; 99.2% in test [2]; 94.5% in test [3]; 96.9% in [4]; 100% in test [5]; 99.2% in test [6]. The growth was 100% in test [7]; 108% in [8]; 98.6% in test [9]; 120% in test [10]; 115% in [11]; 97.6% in test [12]. Further, the growth in [13] is 94.3%; in test [14] it was 100%; in [15] it was 99.3%; in [16], 94%; in [17], 101%; in [18], 96.3%. In addition, the growth in [19] is 106%; in test [20], 99.4%.

Turning to `CCOC(=O)c1cc(C(=O)c2ccc(OC)c(OC)c2)n2ccc(-c3ccccn3)cc12`, the growth in test [1] is 78%; in test [2], 49.9%; in [3] it was 58.7%; in test [4], 53.1%; in [5], 17.9%; in test [6], 41.6%. Also, the growth in test [7] was -3.85% (active); in test [8], 47.5%; in [9] it was 101%; in test [10], 65.5%; in test [11] it was 65.1%; in test [12], 107%. The growth in [13] was 49.6%; in test [14], 58.1%; in test [15], 63.9%; in test [16], 25.3%; in [17] it was 69.1%; in test [18], 29.6%. The growth in [19] is 76.3%; in test [20], 101%.

In the case of `CCNc1cc2c(cc1Br)-c1ccccc1C2=O`, the growth was 86% in test [1]; 92.3% in test [2]; 87.9% in test [3]; 92.3% in test [4]; 96.8% in test [5]; 84.9% in test [6]. The growth in [7] is 93.6%; in test [8], 96.3%; in test [9] it was 109%; in [10] it was 111%; in [11], 97.7%; in [12], 102%. Moreover, the growth in test [13] was 92.8%; in test [14], 73.2%; in test [15], 105%; in test [16], 90%; in test [17], 106%; in [18], 103%. Moreover, the growth in test [19] was 93.4%; in [20] it was 107%.

Regarding `CC1Cc2c(ncnc2-n2cnc3ccccc32)N(C)c2ccccc21` (stereo not given), the growth in test [1] was 48.5%; in test [2] it was 58.6%; in test [3], 63.7%; in test [4], 32.3%; in test [5] it was 18.7%; in test [6], 36.3%. Further, the growth in [7] is 20%; in test [8], 39.3%; in test [9], 39.2%; in test [10], 20.9%; in test [11] it was 50.3%; in test [12], 15.5%. Besides, the growth is 64.5% in test [13]; 29.4% in test [14]; 34% in test [15]; 49% in [16]; 18.9% in test [17]; 17% in test [18]. For the same compound, the growth was 53.1% in test [19] and 12.9% in [20].

Regarding `O=C(NCCCCCCCNC(=O)OCc1ccc2c(Cl)cc(Cl)c(O)c2n1)OCc1ccc2c(Cl)cc(Cl)c(O)c2n1`, the growth in [1] is -52.3% (active); in test [2] it was -50.3% (active); in test [3], 31%; in test [4], -56.8% (active); in test [5] it was -31.3% (active); in test [6], -75% (active). For the same compound, the growth in test [7] is -55.6% (active); in test [8] it was -68.7% (active); in [9] it was -62.7% (active); in test [10], -75.9% (active); in [11], -87.3% (active); in test [12], 2.04% (active). Besides, the growth was -87.4% (active) in [13]; -72% (active) in test [14]; -90.1% (active) in test [15]; -58.8% (active) in [16]; 1.17% (active) in [17]; -96.6% (active) in test [18]. In addition, the growth in test [19] was -41.6% (active); in test [20], -76.4% (active).

With `CC(C)C1=NOC(=O)C1=Cc1cn(-c2ccccc2)nc1-c1cccc([N+](=O)[O-])c1`, the growth in [1] was 91.9%; in test [2] it was 102%; in test [3], 98.1%; in test [4], 99.1%; in test [5] it was 87.9%; in [6] it was 88.8%. Besides, the growth was 74.7% in test [7]; 97% in test [8]; 76.7% in test [9]; 109% in [10]; 84.9% in test [11]; 33.4% in [12]. Further, the growth is 109% in test [13]; 93.1% in test [14]; 68.9% in test [15]; 94.1% in test [16]; 99.1% in [17]; 98.1% in [18]. For the same compound, the growth is 104% in [19] and 78.3% in test [20].

As for `Clc1ccccc1/C=N\Nc1ccccn1`, the growth in test [1] is 84.9%; in test [2], 80.8%; in test [3] it was 111%; in [4], 83.8%; in [5], 99.2%; in test [6], 83.9%. Moreover, the growth in [7] is 91.7%; in test [8], 93.6%; in test [9], 113%; in [10], 95.7%; in test [11] it was 105%; in test [12], 94.8%. The growth was 110% in test [13]; 83.3% in test [14]; 107% in test [15]; 96.3% in test [16]; 95.7% in test [17]; 98.5% in test [18]. Moreover, the values for the growth in [19] and in [20] were 105% and 124%, respectively.
